From PubChem
SMN2 splice up: SMN2 splice variant enhancement | Potency, µM (top dose mostly 46.1 µM), usual class: activators | actives 2.8% (n = 210,000) | HEK293 SMN2-luciferase splicing reporter, luminescence, 30-36 h; note: nearly all actives have a fitted effect of over 55% in size
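qHTS luciferase splicing reporter: luminescence rises when SMN2 exon 7 is included in transfected HEK293 cells. Compound exposure lasted 30-36 h at 37C, with 4.5 mM final sodium butyrate as control, followed by a ONE-Glo read.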
NPC1 promoter act: NPC1 promoter activation. Huh7 NPC1 promoter luciferase reporter, 24 h. Potency, µM (top dose mostly 9.22 µM), usual class: activators. actives 2.4% (n = 320,000); note: nearly all actives have a fitted effect of over 60% in size
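Quantitative HTS used a cell-based reporter: Huh7 cells stably bearing the NPC1 promoter upstream of luciferase were treated with compounds for 24 h, and promoter activation was read as luminescence.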
ELG1 DNA repair: inhibitors of ELG1-dependent DNA repair in HEK293T cells. HEK293T ELG1-luciferase reporter, luminescence, 16 h; DNA damage induced by 5-fluorouridine. Potency, µM (series often up to 46.1 µM), actives largely listed as inhibitors. actives 2.3% (n = 330,000). AID 504467; note: nearly all actives have a fitted effect of over 55% in size
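Overnight (16 hr) co-exposure of 2,000 cells/well to 5-fluorouridine and compound at 37 °C preceded detection. Luciferase was quantified via ONE-Glo luminescence; loss of signal denotes inhibition.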
FLuc counter: firefly luciferase modulation, counter-screen for miR-21 project. actives 6.9% (n = 360,000). Potency, µM (doses to about 57.5 µM), most hits filed as inhibitors. P08659. purified FLuc, Km substrates, luminescence inhibition; note: nearly all actives have a fitted effect of over 55% in size
Target sequence (P08659 whole entry, looked up): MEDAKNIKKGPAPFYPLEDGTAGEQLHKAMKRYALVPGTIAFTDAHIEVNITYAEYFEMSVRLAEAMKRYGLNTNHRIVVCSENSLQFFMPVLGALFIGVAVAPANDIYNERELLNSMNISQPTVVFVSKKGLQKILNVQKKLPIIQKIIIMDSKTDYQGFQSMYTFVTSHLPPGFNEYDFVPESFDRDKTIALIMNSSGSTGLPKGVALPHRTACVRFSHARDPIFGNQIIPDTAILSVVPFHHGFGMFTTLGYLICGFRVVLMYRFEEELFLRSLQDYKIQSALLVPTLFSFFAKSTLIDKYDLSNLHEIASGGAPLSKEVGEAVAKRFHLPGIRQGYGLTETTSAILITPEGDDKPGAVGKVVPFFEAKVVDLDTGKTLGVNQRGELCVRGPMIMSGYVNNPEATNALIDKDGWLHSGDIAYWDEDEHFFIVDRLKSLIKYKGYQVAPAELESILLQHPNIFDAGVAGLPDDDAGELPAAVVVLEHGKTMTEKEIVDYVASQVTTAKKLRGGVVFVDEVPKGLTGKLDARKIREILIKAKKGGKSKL
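Biochemical qHTS of compounds, final roughly 60 µM downward over six points, against 10 nM purified firefly luciferase using Km concentrations of substrates (10 uM D-luciferin, 10 uM ATP) in Tris acetate pH 7.5 buffer; luminescence output.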
ELG1 genotoxic: genotoxicity induction in ELG1-luciferase HEK293T cells | actives 1.3% (n = 330,000) | AID 504466 | HEK293T ELG1-luciferase reporter, luminescence, 16 h | Potency, µM (top dose mostly 46 µM), actives largely listed as activators; note: nearly all actives have a fitted effect of over 60% in size
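Reporter readout depends on ELG1 protein level, which increases with genetic stress. After 16 hr compound exposure at 37 °C, luciferase activity was quantified using ONE-Glo.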
Rab9 promoter act: Rab9 promoter activation. Huh7 Rab9 promoter-luciferase reporter, luminescence, 24 h. Potency, µM (titrated, usually from 9.22 µM), most hits filed as activators. actives 2.8% (n = 320,000); note: nearly all actives have a fitted effect of over 60% in size
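Luciferase signal after 10 min detection reagent at ambient indicates Rab9 promoter upregulation; stably transfected Huh7 cells were treated 24 h with compound in DMSO at 37 °C, 5% CO2.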
Numbers stand for hits; 0 = inactive; ? = inconclusive; - = no result shown; [ ] = another dose, or the depositor's remark. Hits are enriched below; roughly 9.4% of the tested compounds scored in any of these assays. Calls come from the whole dose curve; as a rule, active = well fitted curve in the direction sought with a large enough effect; inconclusive = small, poorly fitted or top-dose-only effect, or another doubt; inactive = no such curve, though single readings can be large; an effect the other way counts as inactive or inconclusive.

SMILES	SMN2 splice up	NPC1 promoter act	ELG1 DNA repair	FLuc counter	ELG1 genotoxic	Rab9 promoter act
Cc1nnc(NC(=O)c2ccccc2C(=O)O)s1	0	0	0	0	0	0
Cc1ccc(OCc2cc(=O)n3cc(C)sc3n2)c(C)c1	0	-	-	0	-	-
O=C(c1cc([N+](=O)[O-])cc([N+](=O)[O-])c1)N(Cc1nnc(-c2ccccc2Cl)o1)C1CC1	0	0	?	0	0	0
CCOC(=O)CNC(=O)c1sc(NC(=O)c2cccc(F)c2)nc1C	0	0	?	21µM	?	0
COc1ccc(C)cc1NC(c1nnc(-c2ccccc2)o1)c1ccc(F)cc1Cl (stereo unspecified)	0	-	-	0	-	-
C/C(=N\Nc1ccc([N+](=O)[O-])cc1)c1ccc(-n2nncc2C)cc1	0	0	7.3µM	0	0	0
C/C(CCN1CCc2nc(-c3ccccc3)c(-c3ccccc3)cc2C1)=N\O[C@@H](C)c1cn([C@H](CO)Cc2ccccc2)nn1	0	0	20.6µM	0	0	0
COc1ccccc1NCC(=O)c1ccc(Cl)cc1	-	0	0	16.9µM	0	0
CC1CCc2c(sc(NC(=O)CCc3nc4ccccc4c(=O)[nH]3)c2C#N)C1 (stereo unspecified)	-	0	0	0	0	0
COc1cccc(C(=O)NCC(c2ccc(N(C)C)cc2)N2CCc3ccccc32)c1 (stereo unspecified)	-	-	-	0	-	-
O=C(O)COc1ccc(/C=N/NC(=O)COc2nsnc2N2CCOCC2)cc1	-	0	0	0	0	0
O=C1Nc2ccccc2N(O)N1c1cc(-c2cccc(Cl)c2)no1	-	0	0	21µM	0	0
CC(=O)Nc1ccc(S(=O)(=O)N2CCN=C2c2ccccc2)cc1	-	0	8.2µM	0	0	0
O=C(NNC(=S)Nc1ccccc1)Nc1ccccc1	5.6µM	0	?	?	0	0
Cc1cc(NC(=O)CCN2C(=O)/C(=C/c3ccccc3Cl)SC2=S)no1	0	0	0	0	0	0
O=C(N/N=C/c1ccsc1)c1ccccn1	-	2.8µM	?	15µM	?	4.5µM
O=C(Nc1ccc(OC(F)(F)F)cc1)Nc1cccc([N+](=O)[O-])c1	-	0	?	24µM	0	0
O=C(Nc1ccc(S(=O)(=O)N2CCCCC2)cc1)c1ccc(F)cc1	-	0	?	0	0	0
Clc1cc(Cl)cc(Nc2ncnc(-n3cccc3)n2)c1	-	0	0	0	0	0
Cc1ccc(NC(=O)Nc2nnc(-c3ccccc3)o2)cc1	0	0	?	?	0	?
CCC(C)(O)c1[nH]c2ccc(C(=O)OC)cc2c1C (stereo unspecified)	-	0	?	21µM	0	0
COC(=O)c1sccc1NC(=O)c1cccc(OC)c1	0	0	0	?	0	0
CCOC(=O)C1=C(O)/C(=C/c2ccc(CNC(=O)C(=O)Nc3ccc(C)cc3)o2)N=C1C	0	0	?	7.6µM	?	0
O=C(Nc1ccc(S(=O)(=O)N2CCCC2)cc1)c1ccc(CN2CCOCC2)cc1	0	0	?	0	0	0
Cc1ccc(C2CN=NC23CCc2ccccc2C3=O)cc1 (stereo unspecified)	0	0	?	12µM	?	0
SMILES	SMN2 splice up	NPC1 promoter act	ELG1 DNA repair	FLuc counter	ELG1 genotoxic	Rab9 promoter act
CCOC(=O)C(C(=O)OCC)N(C#N)c1nc(OC)nc(N(C)C)n1	3.16µM	0	0	0	0	0
COc1ccc(/C=C2\CCc3ccccc3C2=O)cc1Cn1nc(C)cc1C	0	0	0	13µM	0	0
CCOC(=O)C1CCN(C(=O)c2cc3c(ccc4ccccc43)o2)CC1	-	2.51µM	?	12µM	9.2µM	0.447µM
CN(Cc1ccccc1)c1nc2c(S(=O)(=O)c3cccc(Cl)c3)nnn2c2ccsc12	-	-	-	0	-	-
O=C(/C=C/c1cccs1)Nc1nccs1	13µM	1.8µM	?	?	18µM	2.2µM
O=C(/C=C/c1cnc2ccccc2n1)NC12CC3CC(CC(C3)C1)C2	10µM	3.55µM	?	1.69µM	?	3.16µM
CCn1c(=O)n(CC)c2cc(S(=O)(=O)N3CCc4ccccc43)ccc21	0	0	16µM	0	0	0
Cc1ccc(-c2cc(C(=O)O)c3cc(Br)ccc3n2)s1	-	?	?	2.4µM	0	0
N=c1oc2ccc(Cl)cc2cc1C(=O)Nc1ccc(F)cc1	-	3.55µM	?	?	?	3.55µM
Cc1c(Cl)cccc1NC(=O)CN1C(=O)COc2ccc(S(=O)(=O)N3CCCCCC3)cc21	-	-	-	0	-	-
O=C(CNc1cccc(S(=O)(=O)N2CCCC2)c1)Nc1ccc(F)cc1F	-	0	0	0	0	0
CCN(CC)S(=O)(=O)c1ccc(C(=O)Nc2nnc(-c3ccco3)o2)cc1	0	0	20.6µM	0	0	0
O=C(NNC(=O)c1ccccc1O)c1ccc(Br)cc1	-	?	?	12µM	0	?
COc1cc(-c2csc(N3CCOCC3)n2)cc(OC)c1OC	0	0	0	0	0	0
Cc1ccc(/C=C/c2onc(C)c2S(=O)(=O)N2CCC(C(=O)Nc3cccc(C#N)c3)CC2)cc1	-	-	-	0	-	-
Cc1ccc(OCc2ccc(C(=O)NN)o2)c([N+](=O)[O-])c1	-	0	0	?	0	0
COc1ccccc1NC(=O)COC(=O)C1CC2C=CC1C2 (stereo unspecified)	0	0	?	24µM	0	0
Cc1ccc2nc(-c3ccc(Cl)c(NC(=O)COc4ccc([N+](=O)[O-])cc4)c3)oc2c1	0	-	-	0	-	-
CCS(=O)(=O)N1Cc2ccccc2CC1C(=O)Nc1ccc(OC)c(OC)c1 (stereo unspecified)	-	0	0	0	0	0
CC(=C\c1ccccc1)/C=C1/SC(=O)N(CCCC(=O)Nc2ccc(C(=O)O)cc2)C1=O	0	0	?	16.9µM	?	0
Cc1ccc(Cl)cc1-n1ncc2c(NC3CCCCC3)ncnc21	-	-	-	0	-	-
COc1cccc(-c2cc(C(=O)N3CCCCCC3)no2)c1	3.16µM	0.562µM	?	2.13µM	1.46µM	0.316µM
O=C(Nc1cnc2ccccc2c1)N1CCCCC1	14.1µM	1.26µM	?	9.53µM	?	1.26µM
CC(C)=NOC(=O)c1ccc(-c2ccccc2)cc1	?	0	0	8.49µM	0	0
OCCNCc1ccc(OCc2ccc(Cl)cc2Cl)cc1	0	0	?	15µM	?	0
SMILES	SMN2 splice up	NPC1 promoter act	ELG1 DNA repair	FLuc counter	ELG1 genotoxic	Rab9 promoter act
CCCOc1ccc(C(=O)NC(=S)N2CCN(c3cc4c(cc3F)c(=O)c(C(=O)O)cn4CC)CC2)cc1	-	0	0	0	0	0
Cc1ccc(-c2nnn3c2nc(NCC(C)c2ccccc2)c2ccccc23)cc1 (stereo unspecified)	0	-	-	?	-	-
O=C(CNC(=O)c1ccc(-c2ccccc2)cc1)OCc1ccc(Br)cc1	3.5µM	0	?	21µM	0	0
COc1cccc(C(=O)CSc2nnc(-c3cc(OC)c(OC)c(OC)c3)o2)c1	0	0	21µM	0	0	0
Cc1ccccc1NC1=C/C(=N\S(=O)(=O)c2cccs2)c2ccccc2C1=O	0	0	3.7µM	0	0	0
Cc1ccc2nc(-c3ccc(N4C(=O)CC(N5CCN(CCO)CC5)C4=O)cc3)sc2c1 (stereo unspecified)	0	0	?	8.49µM	?	0
Cc1ccc2c(c1)C(=O)OC(C(=O)Nc1ccc(C(=O)O)cc1)C2 (stereo unspecified)	0	-	-	7.57µM	-	-
